Assay results taken from PubChem BioAssay (NCATS).
Results filed as inconclusive are left out. The source made the active and inactive calls. Unless noted, calls come from the whole dose curve; as a rule, active = well fitted curve in the direction sought with a large enough effect; inconclusive = small, poorly fitted or top-dose-only effect, or another doubt; inactive = no such curve, though single readings can be large; an effect the other way counts as inactive or inconclusive.

Legend:
[1] = target: Catechol O-methyltransferase (Homo sapiens) (UniProt P21964); experiment: Confirmatory Screen for Target Class Profiling of Small Molecule Inhibitors of Methyltransferases (AID 1745852); details: MTase-Glo luminescence, SAH detection, recombinant enzyme; measured here: COMT max response; stronger effect = lower value; for activity change, negative = inhibition: % is set by controls: 0 for no effect and ±100 for the full control effect
Sequence of Catechol O-methyltransferase (Homo sapiens) (P21964 whole entry, looked up): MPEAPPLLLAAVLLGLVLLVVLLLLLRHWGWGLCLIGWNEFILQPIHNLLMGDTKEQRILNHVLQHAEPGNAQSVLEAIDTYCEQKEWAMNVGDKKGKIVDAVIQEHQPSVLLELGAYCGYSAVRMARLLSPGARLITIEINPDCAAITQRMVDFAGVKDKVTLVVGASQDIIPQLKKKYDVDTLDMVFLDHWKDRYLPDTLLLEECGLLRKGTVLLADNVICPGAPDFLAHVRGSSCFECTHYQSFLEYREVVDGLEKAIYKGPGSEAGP

[2] = target: Guanidinoacetate N-methyltransferase (Homo sapiens) (UniProt Q14353); experiment: as above; details: MTase-Glo luminescence, SAH detection, recombinant enzyme; activity change, negative = inhibition: at 85.7 µM (top of the series) unless noted
[3] = target: Nicotinamide N-methyltransferase (Homo sapiens) (UniProt P40261); experiment: as above; details: MTase-Glo luminescence, SAH detection, recombinant enzyme; measured here: NNMT max response; stronger effect = lower value
Sequence of Nicotinamide N-methyltransferase (Homo sapiens) (P40261 whole entry, looked up): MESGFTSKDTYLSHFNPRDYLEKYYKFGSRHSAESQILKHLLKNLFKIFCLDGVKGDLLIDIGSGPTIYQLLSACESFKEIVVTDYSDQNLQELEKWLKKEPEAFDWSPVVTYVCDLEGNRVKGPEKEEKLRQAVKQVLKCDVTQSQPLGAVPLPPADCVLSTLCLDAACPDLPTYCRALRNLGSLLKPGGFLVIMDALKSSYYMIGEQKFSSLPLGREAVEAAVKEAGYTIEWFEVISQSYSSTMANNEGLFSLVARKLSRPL

[4] = target: Phenylethanolamine N-methyltransferase (Homo sapiens) (UniProt P11086); experiment: as above; details: MTase-Glo luminescence, SAH detection, recombinant enzyme; measured here: PNMT max response; stronger effect = lower value
Sequence of Phenylethanolamine N-methyltransferase (Homo sapiens) (P11086 whole entry, looked up): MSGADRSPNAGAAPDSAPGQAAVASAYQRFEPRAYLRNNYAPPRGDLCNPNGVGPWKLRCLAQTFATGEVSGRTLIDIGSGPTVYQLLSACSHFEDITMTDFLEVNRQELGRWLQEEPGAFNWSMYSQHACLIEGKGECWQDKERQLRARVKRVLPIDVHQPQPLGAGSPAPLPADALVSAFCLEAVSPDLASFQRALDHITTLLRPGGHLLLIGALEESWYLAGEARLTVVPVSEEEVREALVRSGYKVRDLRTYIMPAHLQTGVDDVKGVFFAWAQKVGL

[5] = target: DNA repair nuclease/redox regulator APEX1 (Homo sapiens) (UniProt P27695); experiment: qHTS Validation Assay for Inhibitors of the Human Apurinic/apyrimidinic Endonuclease 1 (APE1) (AID 1705;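 note: TAMRA fluorescence gain over two minutes as APE1 cuts a quenched THF abasic duplex; % is set by controls: 0 for no effect and ±100 for the full control effect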); details: purified APE1 endonuclease activity, fluorescence, titration; series mostly up to 57.1 µM
Sequence of DNA repair nuclease/redox regulator APEX1 (Homo sapiens) (P27695 whole entry, looked up): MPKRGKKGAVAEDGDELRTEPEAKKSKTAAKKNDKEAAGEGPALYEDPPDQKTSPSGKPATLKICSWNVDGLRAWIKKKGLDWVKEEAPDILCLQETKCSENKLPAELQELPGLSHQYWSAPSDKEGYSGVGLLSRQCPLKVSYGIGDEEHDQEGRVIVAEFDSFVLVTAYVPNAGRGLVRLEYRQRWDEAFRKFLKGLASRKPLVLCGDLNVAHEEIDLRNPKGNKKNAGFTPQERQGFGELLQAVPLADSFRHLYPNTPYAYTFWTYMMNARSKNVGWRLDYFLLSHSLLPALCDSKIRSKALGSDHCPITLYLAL
Method in brief: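 Substrate: 50 nM final fluorophore/quencher THF-abasic duplex. Enzyme preincubated with compounds 15 min, RT. Progress derived from fluorescence difference, third minus first kinetic read.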

[6] = Counterscreen for APE1 Inhibitors: Fluorescent Dye Displacement Validation Assay (AID 1707); details: fluorescent dye displacement from DNA; series mostly up to 57.1 µM;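 note: plate controls were ThO with dsDNA and no compound for no effect and ThO without dsDNA for full effect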
Method in brief: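 Thiazole Orange (250 nM) bound to 50 nM TAMRA-labelled dsDNA with tetrahydrofuran abasic site; displacement by DNA-binding compounds lowers fluorescence. Buffer 50 mM Tris-HCl pH 7.5, 50 mM NaCl, 2 mM MgCl2, 0.01% Tween-20; endpoint read at 480/540 nm.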

[7] = target: Endonuclease 4 (Escherichia coli (strain K12)) (UniProt P0A6C1); experiment: Counterscreen for APE1 Inhibitors: qHTS Validation Assay for Inhibitors of Endonuclease IV (AID 1708); note: potency is the fitted concentration of half-maximal effect; for activity change, negative = inhibition: % is set by controls: 0 for no effect and ±100 for the full control effect; details: E. coli endonuclease IV, DNA cleavage fluorescence; series mostly up to 57.1 µM
Method in brief: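 2 nM enzyme was preincubated with compounds for 15 min at room temperature in 50 mM Tris-HCl pH 7.5, 50 mM NaCl, 2 mM MgCl2, 1 mM DTT, 0.01% Tween-20. 50 nM THF-abasic TAMRA/BHQ-2 duplex substrate started the reaction.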

[8] = qHTS for differential inhibitors of proliferation of Plasmodium falciparum line 7G8 (AID 1815); details: Plasmodium falciparum 7G8 proliferation inhibition; series mostly up to 28.7 µM;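 note: potency is the fitted concentration of half-maximal effect; parasite growth measured after three days of incubation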
[9] = qHTS for differential inhibitors of proliferation of Plasmodium falciparum line GB4 (AID 1816); details: Potency: Plasmodium falciparum GB4 proliferation inhibition; series mostly up to 28.7 µM;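 note: potency is the fitted concentration of half-maximal effect; parasite growth measured after 72 h incubation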
[10] = qHTS for differential inhibitors of proliferation of Plasmodium falciparum line D10 (AID 1877); details: series mostly up to 28.7 µM;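 note: potency is the fitted concentration of half-maximal effect; parasites grown with compound for 72 h before DNA staining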
[11] = qHTS for differential inhibitors of proliferation of Plasmodium falciparum line Dd2 (AID 1882); details: Potency: Plasmodium falciparum Dd2 proliferation inhibition; series mostly up to 28.7 µM; note: potency is the fitted concentration of half-maximal effect; nearly all actives have a fitted effect of over 65% in size
Method in brief: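 SYBR Green I DNA fluorescence read-out, ex 485/em 535 nm. Signals were normalized to 0.29 uM artemisinin and DMSO wells, then corrected using vehicle-only plates flanking each stack. Parasite growth ran 72 h in erythrocytes before lysis.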

[12] = qHTS for differential inhibitors of proliferation of Plasmodium falciparum line W2 (AID 1883); details: Potency: Plasmodium falciparum W2 proliferation inhibition; series mostly up to 28.7 µM;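 note: potency is the fitted concentration of half-maximal effect; parasites grown with compound for 72 h before lysis and staining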
[13] = qHTS for differential inhibitors of proliferation of Plasmodium falciparum line HB3 (AID 1886); details: Potency: Plasmodium falciparum HB3 proliferation inhibition; series mostly up to 28.7 µM;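 note: potency is the fitted concentration of half-maximal effect; parasites grown with compound for 72 h before SYBR Green readout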
[14] = target: Ferritin light chain (Equus caballus) (UniProt P02791); experiment: qHTS Validation Assay for Identification of Novel General Anesthetics (AID 2323); details: horse apoferritin, anesthetic-site fluorescent probe displacement; series mostly up to 76.9 µM; note: potency is the fitted concentration of half-maximal effect
Sequence of Ferritin light chain (Equus caballus) (P02791 2-175 limits assumed): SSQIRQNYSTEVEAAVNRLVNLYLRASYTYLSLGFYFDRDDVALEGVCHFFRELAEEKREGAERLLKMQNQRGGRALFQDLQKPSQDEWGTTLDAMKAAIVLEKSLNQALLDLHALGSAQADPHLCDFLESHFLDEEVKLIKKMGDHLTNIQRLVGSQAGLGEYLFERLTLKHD
Method in brief: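 Normalized fluorescence response, scaled between free 1-AMA and 1-AMA/apoferritin complex, fitted to a four-parameter Hill equation for concentration-effect values. Binding mix: 10 uM horse-spleen apoferritin, 50% saturated 1-AMA in PBS; read 380/535 nm after 10 min.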

[15] = target: ATP-dependent DNA helicase Q1 (Homo sapiens) (UniProt P46063); experiment: qHTS Validation Assay for Inhibitors of RecQ-Like Dna Helicase 1 (RECQ1) (AID 2353); details: recombinant RECQ1 helicase DNA unwinding assay; series mostly up to 25.6 µM;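 note: plate controls were DMSO vehicle for no effect and enzyme-free control for full effect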
Sequence of ATP-dependent DNA helicase Q1 (Homo sapiens) (P46063 whole entry, looked up): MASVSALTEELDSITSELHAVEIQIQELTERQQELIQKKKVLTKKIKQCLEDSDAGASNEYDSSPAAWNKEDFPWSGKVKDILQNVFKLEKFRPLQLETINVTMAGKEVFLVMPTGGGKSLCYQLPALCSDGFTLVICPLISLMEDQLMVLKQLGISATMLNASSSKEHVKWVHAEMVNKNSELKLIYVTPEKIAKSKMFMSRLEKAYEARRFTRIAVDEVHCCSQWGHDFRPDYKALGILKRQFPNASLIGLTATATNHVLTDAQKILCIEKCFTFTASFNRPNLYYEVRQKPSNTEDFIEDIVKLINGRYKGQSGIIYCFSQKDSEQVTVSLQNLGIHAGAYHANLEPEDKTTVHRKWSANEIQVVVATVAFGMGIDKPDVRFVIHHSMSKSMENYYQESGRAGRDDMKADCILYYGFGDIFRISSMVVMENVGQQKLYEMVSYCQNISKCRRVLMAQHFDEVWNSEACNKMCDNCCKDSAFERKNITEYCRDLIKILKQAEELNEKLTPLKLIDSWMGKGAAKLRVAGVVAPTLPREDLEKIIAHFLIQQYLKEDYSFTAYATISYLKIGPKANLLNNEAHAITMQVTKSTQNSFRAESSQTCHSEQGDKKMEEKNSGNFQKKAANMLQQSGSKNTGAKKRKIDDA
Method in brief: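 50 nM RECQ1T1 preincubated 15 min with compound in Tris pH 8.0 buffer with MgCl2, DTT, Tween-20 and 2.5 ug/ml poly(dI-dC); started with 200 nM TAMRA/BHQ-2 forked duplex and 2 mM ATP. Unwinding read as fluorescence (525/598 nm), two reads 2 h apart.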

[16] = Validation screen for inhibitors of Lassa infection (AID 463096; calls by dose curve; note: % is set by controls: 0 for no effect and ±100 for the full control effect); details: Lassa virus infection, cell-based; series mostly up to 46.1 µM
[17] = target: Thyrotropin receptor (Homo sapiens) (UniProt P16473); experiment: qHTS Assay for Antagonists of the Thyroid Stimulating Hormone Receptor (AID 488980); details: TSHR-expressing cells, cAMP antagonist read-out; series mostly up to 57.5 µM; note: 0% is about no effect
Method in brief: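 Inhibition of TSH-stimulated cAMP accumulation was quantified by homogeneous time-resolved FRET in TSHR-transfected HEK293 cells. Agonist: TSH, 4 nM final (EC80).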

[18] = target: Thyrotropin-releasing hormone receptor (Homo sapiens) (UniProt P34981); experiment: qHTS for Small Molecule Agonists and Allosteric Enhancers of Human TRH Receptor: Validation Screen for Agonists (AID 493127;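 active = calcium activation more than 3 SD above the typical response in the agonist read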;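 note: intracellular calcium rise by fluo-8 fluorescence before TRH EC20 addition; 0% is about no effect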); details: TRH receptor agonist cell assay; at 2 µM; stronger effect = higher value
Sequence of Thyrotropin-releasing hormone receptor (Homo sapiens) (P34981 whole entry, looked up): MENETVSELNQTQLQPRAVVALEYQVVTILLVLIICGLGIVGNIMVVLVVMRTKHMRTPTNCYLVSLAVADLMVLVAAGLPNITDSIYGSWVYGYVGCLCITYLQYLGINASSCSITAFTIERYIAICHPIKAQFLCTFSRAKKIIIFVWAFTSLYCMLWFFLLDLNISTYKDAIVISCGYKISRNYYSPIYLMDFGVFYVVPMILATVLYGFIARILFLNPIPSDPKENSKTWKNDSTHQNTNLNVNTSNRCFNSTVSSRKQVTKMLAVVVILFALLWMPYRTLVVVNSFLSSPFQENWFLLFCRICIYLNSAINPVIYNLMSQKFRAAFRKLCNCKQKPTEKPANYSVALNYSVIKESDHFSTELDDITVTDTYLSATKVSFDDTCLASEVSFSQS
Method in brief: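 TRHR-expressing cells were plated overnight in serum-containing medium, then loaded with fluo-8 calcium dye at room temperature for 30 min–1.5 h. After a 10 s baseline, compound was pin-transferred and calcium fluorescence (ex 480/em 530) read kinetically for agonist response.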

[19] = target: Galactokinase (Homo sapiens) (UniProt P51570); experiment: qHTS Validation Assay for Inhibitors of Human Galactokinase (GALK) (AID 493189); details: purified human GALK enzyme activity, qHTS 7-point titration; series mostly up to 57.5 µM; note: 0% is about no effect
Sequence of Galactokinase (Homo sapiens) (P51570 whole entry, looked up): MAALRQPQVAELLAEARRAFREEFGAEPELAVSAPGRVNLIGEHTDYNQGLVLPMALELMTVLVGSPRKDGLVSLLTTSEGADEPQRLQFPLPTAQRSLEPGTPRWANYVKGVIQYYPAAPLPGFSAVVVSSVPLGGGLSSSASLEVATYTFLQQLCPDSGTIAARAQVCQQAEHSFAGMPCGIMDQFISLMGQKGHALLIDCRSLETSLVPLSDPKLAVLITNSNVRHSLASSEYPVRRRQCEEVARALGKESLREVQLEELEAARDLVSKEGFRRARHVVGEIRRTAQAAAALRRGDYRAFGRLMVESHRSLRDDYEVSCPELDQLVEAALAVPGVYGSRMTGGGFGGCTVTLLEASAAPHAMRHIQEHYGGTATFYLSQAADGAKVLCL
Method in brief: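 Enzyme activity is inferred from ATP consumption: human GALK phosphorylates galactose (100 uM) using 35 uM ATP for 1 h at room temperature, and luciferase-based Kinase-Glo Plus reports unconsumed ATP.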

[20] = target: Rap guanine nucleotide exchange factor 3 (Homo sapiens) (UniProt O95398); experiment: Confirmatory qHTS for agonist of cAMP-regulated guanine nucleotide exchange factor 3 (EPAC1) (AID 1645881); details: EPAC1 Rap1B BODIPY-GDP exchange fluorescence; series mostly up to 154 µM;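 note: EPAC1 catalysed release of BODIPY-GDP from Rap1B seen as fluorescence loss; 100% = effect of cAMP agonist control; nearly all actives have a fitted effect of over 75% in size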
Sequence of Rap guanine nucleotide exchange factor 3 (Homo sapiens) (O95398 whole entry, looked up): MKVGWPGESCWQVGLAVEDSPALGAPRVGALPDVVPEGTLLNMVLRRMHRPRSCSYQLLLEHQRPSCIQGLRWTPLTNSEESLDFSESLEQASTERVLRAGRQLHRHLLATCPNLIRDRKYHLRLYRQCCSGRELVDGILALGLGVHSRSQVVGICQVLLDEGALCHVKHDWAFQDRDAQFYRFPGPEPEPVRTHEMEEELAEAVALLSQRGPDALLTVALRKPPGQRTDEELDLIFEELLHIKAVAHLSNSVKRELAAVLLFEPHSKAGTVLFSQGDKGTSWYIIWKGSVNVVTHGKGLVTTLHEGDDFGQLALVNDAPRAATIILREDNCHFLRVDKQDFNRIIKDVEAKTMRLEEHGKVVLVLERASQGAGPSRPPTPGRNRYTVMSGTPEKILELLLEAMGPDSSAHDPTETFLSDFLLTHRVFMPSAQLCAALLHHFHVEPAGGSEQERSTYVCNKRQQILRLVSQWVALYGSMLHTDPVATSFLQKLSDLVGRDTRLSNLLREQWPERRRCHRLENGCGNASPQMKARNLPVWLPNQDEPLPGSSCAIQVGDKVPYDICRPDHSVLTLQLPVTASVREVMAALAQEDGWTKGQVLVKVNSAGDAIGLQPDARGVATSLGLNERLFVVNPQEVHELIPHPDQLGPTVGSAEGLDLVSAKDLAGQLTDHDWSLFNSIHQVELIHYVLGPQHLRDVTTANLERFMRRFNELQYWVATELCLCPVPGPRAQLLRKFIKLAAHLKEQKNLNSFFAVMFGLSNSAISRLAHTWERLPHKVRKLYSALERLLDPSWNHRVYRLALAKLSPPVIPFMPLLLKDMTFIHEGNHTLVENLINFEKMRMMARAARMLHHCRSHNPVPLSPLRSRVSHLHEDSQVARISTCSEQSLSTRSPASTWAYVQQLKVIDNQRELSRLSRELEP

[21] = target: Rap guanine nucleotide exchange factor 4 (Homo sapiens) (UniProt Q8WZA2); experiment: Confirmatory qHTS for agonist of cAMP-regulated guanine nucleotide exchange factor 4 (EPAC2) (AID 1645884); details: EPAC2 GEF activity, Rap1B-BODIPY-GDP fluorescence; series mostly up to 154 µM;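 note: nucleotide exchange releases bodipy-GDP from Rap1 and this lowers its fluorescence; % is set by controls: 0 for no effect and ±100 for the full control effect; nearly all actives have a fitted effect of over 65% in size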
Sequence of Rap guanine nucleotide exchange factor 4 (Homo sapiens) (Q8WZA2 whole entry, looked up): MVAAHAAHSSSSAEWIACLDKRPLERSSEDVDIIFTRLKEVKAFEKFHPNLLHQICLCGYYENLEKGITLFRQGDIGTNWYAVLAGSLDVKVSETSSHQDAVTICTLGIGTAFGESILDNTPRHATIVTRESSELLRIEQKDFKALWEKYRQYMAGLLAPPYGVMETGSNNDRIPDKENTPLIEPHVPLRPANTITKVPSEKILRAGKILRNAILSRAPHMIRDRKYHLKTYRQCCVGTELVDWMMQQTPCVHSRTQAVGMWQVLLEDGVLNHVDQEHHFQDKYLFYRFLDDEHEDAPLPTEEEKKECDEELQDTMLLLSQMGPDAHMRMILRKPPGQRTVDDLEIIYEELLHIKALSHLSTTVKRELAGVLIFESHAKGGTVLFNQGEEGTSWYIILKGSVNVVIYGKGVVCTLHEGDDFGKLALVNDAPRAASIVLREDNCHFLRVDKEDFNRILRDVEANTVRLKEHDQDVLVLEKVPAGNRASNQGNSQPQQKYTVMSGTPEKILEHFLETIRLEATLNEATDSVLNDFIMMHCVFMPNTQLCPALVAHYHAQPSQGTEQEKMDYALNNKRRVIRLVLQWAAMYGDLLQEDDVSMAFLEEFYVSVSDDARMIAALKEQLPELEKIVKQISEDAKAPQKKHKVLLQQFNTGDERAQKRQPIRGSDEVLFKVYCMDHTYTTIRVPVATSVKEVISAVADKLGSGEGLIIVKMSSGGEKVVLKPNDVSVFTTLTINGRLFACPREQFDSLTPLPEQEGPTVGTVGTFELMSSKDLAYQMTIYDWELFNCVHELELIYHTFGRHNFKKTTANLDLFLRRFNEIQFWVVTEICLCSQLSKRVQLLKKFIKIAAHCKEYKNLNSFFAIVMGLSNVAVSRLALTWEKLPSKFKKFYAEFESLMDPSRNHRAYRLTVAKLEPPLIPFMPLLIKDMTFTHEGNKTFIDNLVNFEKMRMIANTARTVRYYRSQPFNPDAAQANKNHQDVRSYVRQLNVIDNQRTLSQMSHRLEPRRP

[22] = target: Rap guanine nucleotide exchange factor 3 (Homo sapiens) (UniProt O95398); experiment: Counterscreen qHTS for antagonist of cAMP-regulated guanine nucleotide exchange factor 3 (EPAC1) (AID 1645888); details: Rap1B-BODIPY-GDP nucleotide exchange, fluorescence; series mostly up to 154 µM;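 note: fluorescence loss as bound BODIPY-GDP is released from Rap1B; % of control where 0% means no effect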
Method in brief: (§1)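 Measured: fluorescence of BODIPY-GDP bound to Rap1B, which falls as exchange proceeds. Conditions include 50 uM competing GDP, 5 and 30 min reads, and a later cAMP challenge for antagonist detection.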

[23] = target: Rap guanine nucleotide exchange factor 3 (Homo sapiens) (UniProt O95398); experiment: Counterscreen qHTS for agonist of cAMP-regulated guanine nucleotide exchange factor 3 (EPAC1) (AID 1645889); details: EPAC1 Rap1B-BODIPY-GDP exchange, fluorescence; series mostly up to 154 µM; note: % of control where 0% means no effect; nearly all actives have a fitted effect of over 40% in size
Method in brief: as §1

[24] = target: Rap guanine nucleotide exchange factor 4 (Homo sapiens) (UniProt Q8WZA2); experiment: Confirmatory qHTS for antagonist of cAMP-regulated guanine nucleotide exchange factor 4 (EPAC2) (AID 1645885); details: EPAC2 Rap1B-BODIPY-GDP exchange fluorescence, biochemical; series mostly up to 114 µM; note: % is set by controls: 0 for no effect and ±100 for the full control effect; nearly all actives have a fitted effect of over 25% in size

`CC(=O)NC[C@H]1C[C@@H]2CCN1C[C@@H]2c1cc(-c2ccc3ccccc3c2)nn1C` showed an activity [1] of 4.95%, an activity change, negative = inhibition [2] of 4.16% and an activity [3] of 1.11%. For the same compound, the activity [4] was 2.7%.
In the case of `Oc1cc2c(cc1O)[C@H]1c3ccccc3CNC1CC2` (some centres undefined), the Potency [5] is reported as “inactive”, the outcome [6] is reported as “inactive” and the Potency [7] is reported as “inactive”. The Potency [8] was 10 µM (active), the Potency [9] was 12.6 µM (active) and the Potency [10] was 11.2 µM (active). The Potency [11] was 8.91 µM (active), the Potency [12] was 10 µM (active) and the Potency [13] was 11.2 µM (active). For the same compound, the Potency [14] was “inactive”, the outcome [15] was “inactive” and the Potency [16] was “inactive”. For the same compound, the outcome [17] was “inactive”, the activation [18] was 0.812% (inactive) and the outcome [19] was “inactive”.
In the case of `N.N.N.N.N.N.N.N.N.N.N.N.N.N.O.O.[Cl-].[Cl-].[Cl-].[Cl-].[Cl-].[Cl-].[Ru].[Ru].[Ru]`, the Potency [7] is reported as 28.2 µM (active), the Potency [14] is reported as 25.1 µM (active) and the Potency [16] is reported as “inactive”.
With `O=C1NCN(c2ccccc2)C12CCN(C(c1cc3ccccc3o1)c1nnnn1C1CCCCC1)CC2` (centres undefined) the Potency [20] was “inactive”, the Potency [21] was “inactive” and the outcome [22] was “inactive”. For the same compound, the Potency [23] was “inactive”.
With `Nc1c(Br)cc2c3c(cccc13)-c1ccccc1-2` the activation [21] was 8.9% [at 17.1 µM, percent relative to cAMP agonist control] (inactive), the activity change, negative = inhibition [24] was 2.51% [at 12.7 µM] (inactive) and the activity change, negative = inhibition [22] was 16.7% [at 30.8 µM] (inactive).
